The record followed here is PubChem BioAssay.

A number with no mark means an inactive call. The source made the active and inactive calls.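 Rule for the calls: active = inhibition at or above 50% relative to wild type and mutant plate controls; inactive = inhibition below 50%.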

Broadly, the inhibition is the relative decrease from the control value, in per cent.

The assay in a line: inhibitors of Chlamydomonas gravitaxis, primary screen, whole organism, Chlamydomonas reinhardtii, WT vs cilia-less mutant, absorbance, 96-well (AID 463189).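 Note: 0% = wild type cc124 cells in DMSO and 100% = ciliumless bld1 mutant cells.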 Particulars: OD600 absorbance, 2 days, at 10 µM, active compounds read high.
For the molecule `C=CCN1CC[C@]23c4c5ccc(O)c4O[C@@H]2/C(=N/N=C2\CC[C@@]4(O)C6Cc7ccc(O)c8c7[C@@]4(CCN6CC=C)[C@@H]2O8)CC[C@@]3(O)C1C5`, the inhibition was 6.59%.
As for `NNC(N)=O`, the figure is 1.88%; as for `C[N+](C)(C)CC#CCOC(=O)Nc1cccc(Cl)c1`, 2.56%.
With `O=[N+]([O-])c1ccc(O[C@@H]2O[C@H](CO)[C@@H](O)[C@H](O)[C@H]2F)c([N+](=O)[O-])c1` the figure was 3.53%.
With `NCC#Cc1ccccc1` the figure was 1.68%; with `NC1CCc2cc(O)c(O)cc2C1` (centres undefined), -5.92%.
On to `CC[N+](CC)(CC)CC`, for which the inhibition is 6.89%.
Turning to `CCCN(CCC)[C@@H]1CCc2cccc(O)c2C1`, the inhibition is -6.71%.
As for `CC(C)(C)c1cc(C=C(C#N)C#N)cc(C(C)(C)C)c1O`, the figure is 1.13%.
As for `CP(=O)(O)CCCN`, the figure is 3.64%; as for `COC(=O)[C@@H](N)CCCN=C(N)N[N+](=O)[O-]`, -4.62%.
Take `CNCCc1ccc(O)c(O)c1`: the inhibition is 8.08%.
With `CN1CCc2cc(O)cc3c2[C@H]1Cc1ccc(O)c(O)c1-3` the figure was -0.305%.
With `C[C@@H]1O[C@H](C[N+](C)(C)C)CS1` the figure was 4.65%.
As for `NC(CP(=O)(O)O)C(=O)O` (centres undefined), the figure is 5.89%; as for `COc1cc(C(O)CN)ccc1O` (centres undefined), 2.77%; as for `CN1C2CCC1CC(OC(=O)c1cc(Cl)cc(Cl)c1)C2` (centres undefined), 116% (active).
With `NCC(O)c1cc(O)c(O)cc1F` (centres undefined), the inhibition was 1.21%.
With `COc1cc(CCN)ccc1O` the figure was 2.21%.
